# Where “and” joins values, the source holds several entries; their conditions need not be identical. Identical values can stand only once. Values without a mark were called inactive. Records with an inconclusive call do not appear. Entries that show only a call come without a potency. Calls of active or inactive are those of the source. Calls follow the shape of the dose curve; as a rule, active = well fitted curve in the direction sought with a large enough effect in the repeat runs; inconclusive = weak or mixed curves; inactive = no such curve, though single readings can be large; an effect the other way counts as inactive or inconclusive.
# Assays:
# [1] = qHTS RealTime-Glo MT Cell Viability Assay in HepG2 cells - 8 hour (AID 1224873); also: nearly all actives have a fitted effect of over 55% in size
# Method in brief: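 Real-time viability: cells seeded at 600 per well together with NanoLuc and cell-permeant prosubstrate, compounds added after 5 h incubation. Luminescence tracked at 0, 8, 16, 24, 32 and 40 h of exposure.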
# [2] = qHTS RealTime-Glo MT Cell Viability Assay in HEK293 cells - 40 hour (AID 1224874); details: RealTime-Glo luminescence; max response: hits give low values; also: nearly all actives have a fitted effect of over 50% in size; also: potency is read from the fitted curve at half-maximal effect
# Method in brief: (§1)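 Luminescence readout at each listed time point; HEK293, 600 cells/well, RealTime-Glo MT reagent added with cells; compounds pinned (23 nL in DMSO) after 5 h at 37 C; continuous culture at 37 C.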
# [3] = A CellTox Green Cytotoxicity Assay to monitor cytotoxicity in HEK293 cells - 24 hour (AID 1224875); also: nearly all actives have a fitted effect of over 45% in size; also: potency is read from the fitted curve at half-maximal effect; as to activity change: series mostly up to about 77 µM
# Method in brief: (§2)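 Read-out: fluorescence of a cell-impermeant cyanine dye staining DNA of dead cells, proportional to cytotoxicity. HEK293, 600 cells/well with reagent, compound (23 nL DMSO) added after 5 h; reads at 0, 8, 16, 24, 32, 40 h.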
# [4] = A CellTox Green Cytotoxicity Assay to monitor cytotoxicity in HepG2 cells - 16 hour (AID 1224876); also: nearly all actives have a fitted effect of over 45% in size
# Method in brief: (§3)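 HepG2, 600 cells/well premixed w/ CellTox Green; 5 h settle, 37 C/5% CO2; pintool cpd add (DMSO); 37 C, 40 h; fluorescence read at 0, 8, 16, 24, 32, 40 h.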
# [5] = qHTS RealTime-Glo MT Cell Viability Assay in HepG2 cells - 32 hour (AID 1224877); also: nearly all actives have a fitted effect of over 55% in size
# Method in brief: (§4)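 Luminescence read-out: viable HepG2 cells reduce a prosubstrate to a NanoLuc substrate, giving a signal proportional to live cell number. Reads taken at 0, 8, 16, 24, 32 and 40 h of compound exposure at 37 C.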
# [6] = A CellTox Green Cytotoxicity Assay to monitor cytotoxicity in HepG2 cells - 24 hour (AID 1224878); also: nearly all actives have a fitted effect of over 45% in size
# Method in brief: as §3
# [7] = A CellTox Green Cytotoxicity Assay to monitor cytotoxicity in HepG2 cells - 40 hour (AID 1224879); also: nearly all actives have a fitted effect of over 40% in size
# Method in brief: as §3
# [8] = qHTS RealTime-Glo MT Cell Viability Assay in HEK293 cells - 0 hour (AID 1224880); also: top concentration of the series differs between compounds; nearly all actives have a fitted effect of over 45% in size
# Method in brief: as §1
# [9] = A CellTox Green Cytotoxicity Assay to monitor cytotoxicity in HEK293 cells - 32 hour (AID 1224881); also: nearly all actives have a fitted effect of over 40% in size; also: potency is read from the fitted curve at half-maximal effect
# Method in brief: as §2
# [10] = A CellTox Green Cytotoxicity Assay to monitor cytotoxicity in HepG2 cells - 0 hour (AID 1224882); also: nearly all actives have a fitted effect of over 35% in size
# Method in brief: as §3
# [11] = A CellTox Green Cytotoxicity Assay to monitor cytotoxicity in HepG2 cells - 32 hour (AID 1224883); also: nearly all actives have a fitted effect of over 50% in size
# Method in brief: as §3
# [12] = A CellTox Green Cytotoxicity Assay to monitor cytotoxicity in HEK293 cells - 8 hour (AID 1224884); also: nearly all actives have a fitted effect of over 35% in size
# Method in brief: as §2
# [13] = qHTS RealTime-Glo MT Cell Viability Assay in HepG2 cells - 16 hour (AID 1224885); also: nearly all actives have a fitted effect of over 50% in size
# Method in brief: as §4
# [14] = qHTS RealTime-Glo MT Cell Viability Assay in HEK293 cells - 24 hour (AID 1224886); also: nearly all actives have a fitted effect of over 50% in size; also: potency is read from the fitted curve at half-maximal effect; as to activity change, negative = cytotoxicity: top concentration of the series differs between compounds
# Method in brief: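 Nonlytic real-time viability readout: viable cells convert prosubstrate to NanoLuc substrate, giving luminescence proportional to live cell number. HEK293, 600 cells/well, compound added after 5 h, continuous culture at 37 C.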
# [15] = qHTS RealTime-Glo MT Cell Viability Assay in HEK293 cells - 8 hour (AID 1224887)
# Method in brief: as §1
# [16] = A CellTox Green Cytotoxicity Assay to monitor cytotoxicity in HEK293 cells - 16 hour (AID 1224888); also: nearly all actives have a fitted effect of over 35% in size
# Method in brief: as §2
# [17] = qHTS RealTime-Glo MT Cell Viability Assay in HepG2 cells - 0 hour (AID 1224889); also: nearly all actives have a fitted effect of over 50% in size
# Method in brief: as §4
# [18] = A CellTox Green Cytotoxicity Assay to monitor cytotoxicity in HepG2 cells - 8 hour (AID 1224890); also: nearly all actives have a fitted effect of over 45% in size
# Method in brief: as §3
# [19] = qHTS assay to identify small molecule antagonists of the estrogen receptor alpha (ER-alpha) signaling pathway using the BG1 cell line in the presence of 0.1 nM 17-beta-estradiol - cell viability counter screen (AID 1259241); also: nearly all actives have a fitted effect of over 40% in size; also: potency is read from the fitted curve at half-maximal effect
# Method in brief: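 Measures cytotoxicity alongside the ER-alpha antagonist readout: VM7Luc4E2 cells, charcoal-stripped serum, 0.1 nM 17beta-estradiol final, 22 hr compound incubation at 37C, CellTiter-Fluor fluorescence.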
# [20] = qHTS assay to identify small molecule antagonists of the androgen receptor (AR) signaling pathway using the MDA cell line in the presence of 0.5 nM R1881 - cell viability counter screen (AID 1259242); also: nearly all actives have a fitted effect of over 45% in size
# Method in brief: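 Live-cell protease fluorescence, CellTiter-Fluor, 30 min at 37C. Cells: MDA-kb2, 3,000/well, preincubated 5 hr. Compounds plus 0.5 nM R1881 final, 16 hr, 37C, 0% CO2.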
compound,measurement,setting,value
CC(C)CCCCCOC(=O)CCS,Potency,[1],inactive
same,max response,[2],0.648%
same,Potency,[3],inactive
same,Potency,[4],inactive
same,Potency,[5],inactive
same,Potency,[6],inactive
same,Potency,[7],inactive
same,Potency,[8],inactive
same,Potency,[9],inactive
same,Potency,[10],inactive
same,Potency,[11],inactive
same,Potency,[12],inactive
same,Potency,[13],inactive
same,Potency,[14],inactive
same,Potency,[15],inactive
same,Potency,[16],inactive
same,Potency,[17],inactive
same,Potency,[18],inactive
same,Potency,[19],inactive
same,Potency,[20],inactive
CCC(CC)C(C)CCOC(C)=O (stereo unspecified),Potency,[1],inactive
same,max response,[2],20.3%
same,Potency,[3],inactive
same,Potency,[4],inactive
same,Potency,[5],inactive
same,Potency,[6],inactive
same,Potency,[7],inactive
same,Potency,[8],inactive
same,Potency,[9],inactive
same,Potency,[10],inactive
same,Potency,[11],inactive
same,Potency,[12],inactive
same,Potency,[13],inactive
same,Potency,[15],inactive
same,Potency,[16],inactive
same,Potency,[18],inactive
same,Potency,[19],inactive
same,Potency,[20],inactive
CCO[Si](OCC)(OCC)OCC,Potency,[1],inactive
same,max response,[2],3.28%
same,Potency,[3],inactive
same,Potency,[4],inactive
same,Potency,[5],inactive
same,Potency,[6],inactive
same,Potency,[7],inactive
same,Potency,[8],inactive
same,Potency,[9],inactive
same,Potency,[10],inactive
same,Potency,[11],inactive
same,Potency,[12],inactive
same,Potency,[14],inactive
same,Potency,[15],inactive
same,Potency,[16],inactive
same,Potency,[17],inactive
same,Potency,[18],inactive
same,Potency,[19],inactive
same,Potency,[20],inactive
O=S(=O)(O)c1ccc(Nc2nc(Nc3ccc(/C=C/c4ccc(Nc5nc(Nc6ccc(S(=O)(=O)O)cc6)nc(N(CCO)CCO)n5)cc4S(=O)(=O)O)c(S(=O)(=O)O)c3)nc(N(CCO)CCO)n2)cc1,Potency,[1],inactive
same,max response,[2],-1.51%
same,Potency,[3],inactive
same,Potency,[4],inactive
same,Potency,[5],inactive
same,Potency,[6],inactive
same,Potency,[7],inactive
same,Potency,[8],inactive
same,Potency,[9],inactive
same,Potency,[10],inactive
same,Potency,[11],inactive
same,Potency,[12],inactive
same,Potency,[13],inactive
same,Potency,[15],inactive
same,Potency,[16],inactive
same,Potency,[17],inactive
CC(=O)Oc1cc2c(s1)CCN(C(C(=O)C1CC1)c1ccccc1F)C2 (stereo unspecified),Potency,[1],inactive
same,max response,[2],-4.77%
same,Potency,[3],inactive
same,Potency,[4],inactive
same,Potency,[5],inactive
same,Potency,[6],inactive
same,Potency,[7],inactive
same,Potency,[8],inactive
same,Potency,[9],inactive
same,Potency,[10],inactive
same,Potency,[11],inactive
same,Potency,[12],inactive
same,Potency,[14],inactive
same,Potency,[15],inactive
same,Potency,[16],inactive
same,Potency,[17],inactive
same,Potency,[18],inactive
same,Potency,[19],inactive
same,Potency,[20],inactive
Cc1cccc2cccnc12,Potency,[1],inactive
same,max response,[2],0.538%
same,Potency,[3],inactive
same,Potency,[4],inactive
same,Potency,[5],inactive
same,Potency,[6],inactive
same,Potency,[7],inactive
same,Potency,[8],inactive
same,Potency,[9],inactive
same,Potency,[10],inactive
same,Potency,[11],inactive
same,Potency,[13],inactive
same,Potency,[14],inactive
same,Potency,[15],inactive
same,Potency,[16],inactive
same,Potency,[17],inactive
same,Potency,[18],inactive
same,Potency,[19],inactive
same,Potency,[20],inactive
CCCCCCC1CCCC(=O)O1 (stereo unspecified),Potency,[1],inactive
same,max response,[2],3.13%
same,Potency,[3],inactive
same,Potency,[4],inactive
same,Potency,[5],inactive
same,Potency,[6],inactive
same,Potency,[7],inactive
same,Potency,[8],inactive
same,Potency,[9],inactive
same,Potency,[10],inactive
same,Potency,[11],inactive
same,Potency,[13],inactive
same,Potency,[14],inactive
same,Potency,[15],inactive
same,Potency,[16],inactive
same,Potency,[18],inactive
same,Potency,[19],inactive
same,Potency,[20],inactive
Cc1c(C)c2c(c(C)c1O)CC[C@@](C)(CCC[C@H](C)CCC[C@H](C)CCCC(C)C)O2,Potency,[1],inactive
same,max response,[2],-14.1%
same,Potency,[3],inactive
same,Potency,[4],inactive
same,Potency,[5],inactive
same,Potency,[6],inactive
same,Potency,[7],inactive
same,Potency,[8],inactive
same,Potency,[9],inactive
same,Potency,[10],inactive
same,Potency,[11],inactive
same,Potency,[12],inactive
same,Potency,[13],inactive
same,Potency,[15],inactive
same,Potency,[16],inactive
same,Potency,[17],inactive
same,Potency,[18],inactive
same,Potency,[19],inactive
same,Potency,[20],inactive
CC(C)(C)CC(C)(C)c1ccc(Nc2ccc(C(C)(C)CC(C)(C)C)cc2)cc1,"viability change, negative = cytotoxic",[1],4.91% [at 6.97 µM]
same,max response,[2],9%
same,activity change,[3],"4.29% [at 6.97 µM, hits give high values]"
same,cytotoxicity increase,[4],-0.431% [at 6.97 µM]
same,"activity change, negative = cytotoxic",[5],0.186% [at 6.97 µM]
same,cytotoxicity,[6],4.45% [at 6.97 µM]
same,cytotoxicity increase,[7],2.12% [at 6.97 µM]
same,"activity change, negative = cytotoxicity",[8],-8.12% [at 6.97 µM]
same,cytotoxicity increase,[9],0.962% [at 6.97 µM]
same,cytotoxicity,[10],0.162% [at 6.97 µM]
same,cytotoxicity increase,[11],0.939% [at 6.97 µM]
same,cytotoxicity increase,[12],0.178% [at 6.97 µM]
same,"activity change, negative = cytotoxic",[13],0.171% [at 6.97 µM]
same,"activity change, negative = cytotoxicity",[14],3.98% [at 6.97 µM]
same,"activity change, negative = cytotoxicity",[15],-20.4% [at 6.97 µM]
same,activity change,[16],"5.08% [at 6.97 µM, hits give high values]"
same,"activity change, negative = cytotoxicity",[17],1.23% [at 6.97 µM]
same,cytotoxicity increase,[18],1.07% [at 6.97 µM]
same,"activity change, negative = cytotoxicity",[19],4% [at 8.39 µM]
same,"viability change, negative = cytotoxic",[20],0.0791% [at 8.39 µM]
Cc1c2ccccc2c(C)c2c1ccc1ccccc12,Potency,[1],inactive
same,Potency,[2],43.2 µM (active) and 34.7 µM (active)
same,Potency,[3],49 µM (active)
same,Potency,[4],inactive
same,Potency,[5],inactive
same,Potency,[6],inactive
same,Potency,[7],inactive
same,Potency,[8],inactive
same,Potency,[9],43.6 µM (active)
same,Potency,[10],inactive
same,Potency,[11],inactive
same,Potency,[12],inactive
same,Potency,[13],inactive
same,Potency,[14],43.2 µM (active) and 21.9 µM (active)
same,Potency,[16],inactive
same,Potency,[18],inactive
same,Potency,[19],inactive
CNc1ccc([N+](=O)[O-])cc1,Potency,[1],inactive
same,max response,[2],-13.4%
same,Potency,[3],inactive
same,Potency,[4],inactive
same,Potency,[5],inactive
same,Potency,[6],inactive
same,Potency,[7],inactive
same,Potency,[8],inactive
same,Potency,[9],inactive
same,Potency,[10],inactive
same,Potency,[11],inactive
same,Potency,[12],inactive
same,Potency,[13],inactive
same,Potency,[14],inactive
same,Potency,[15],inactive
same,Potency,[16],inactive
same,Potency,[17],inactive
same,Potency,[18],inactive
same,Potency,[19],43.4 µM (active)
CC(CCc1ccccc1)NCC(O)c1ccc(O)c(C(N)=O)c1 (stereo unspecified),Potency,[1],inactive
same,max response,[2],0.74%
same,Potency,[3],inactive
same,Potency,[4],inactive
same,Potency,[5],inactive
same,Potency,[6],inactive
same,Potency,[7],inactive
same,Potency,[8],inactive
same,Potency,[9],inactive
same,Potency,[10],inactive
same,Potency,[11],inactive
same,Potency,[12],inactive
same,Potency,[14],inactive
same,Potency,[15],inactive
same,Potency,[16],inactive
same,Potency,[18],inactive
same,Potency,[20],inactive
c1ccc(SSc2ccccc2)cc1,Potency,[1],inactive
same,max response,[2],-15.4%
same,Potency,[3],inactive
same,Potency,[4],inactive
same,Potency,[5],inactive
same,Potency,[6],inactive
same,Potency,[7],inactive
same,Potency,[9],inactive
same,Potency,[10],inactive
same,Potency,[11],inactive
same,Potency,[15],inactive
same,Potency,[16],inactive
same,Potency,[17],inactive
same,Potency,[18],inactive
same,Potency,[19],inactive

# Source: PubChem BioAssay (Tox21)
